From PubChem BioAssay AID588689 (Southern Research Specialized Biocontainment Screening …, 2011)
The campaign covered roughly 340,000 compounds. About 1,000 (0.29%) were called active. No stated cut-off is given here; in the data, inconclusive means inhibition above about 29% without an active follow-up result; inactive means below that. These entries were drawn from the full list. Measured potencies and affinities stand elsewhere.

Biological target: Genome polyprotein (Dengue virus type 2 (strain 16681-PDK53)) (UniProt P29991)
Sequence (P29991 whole entry, looked up): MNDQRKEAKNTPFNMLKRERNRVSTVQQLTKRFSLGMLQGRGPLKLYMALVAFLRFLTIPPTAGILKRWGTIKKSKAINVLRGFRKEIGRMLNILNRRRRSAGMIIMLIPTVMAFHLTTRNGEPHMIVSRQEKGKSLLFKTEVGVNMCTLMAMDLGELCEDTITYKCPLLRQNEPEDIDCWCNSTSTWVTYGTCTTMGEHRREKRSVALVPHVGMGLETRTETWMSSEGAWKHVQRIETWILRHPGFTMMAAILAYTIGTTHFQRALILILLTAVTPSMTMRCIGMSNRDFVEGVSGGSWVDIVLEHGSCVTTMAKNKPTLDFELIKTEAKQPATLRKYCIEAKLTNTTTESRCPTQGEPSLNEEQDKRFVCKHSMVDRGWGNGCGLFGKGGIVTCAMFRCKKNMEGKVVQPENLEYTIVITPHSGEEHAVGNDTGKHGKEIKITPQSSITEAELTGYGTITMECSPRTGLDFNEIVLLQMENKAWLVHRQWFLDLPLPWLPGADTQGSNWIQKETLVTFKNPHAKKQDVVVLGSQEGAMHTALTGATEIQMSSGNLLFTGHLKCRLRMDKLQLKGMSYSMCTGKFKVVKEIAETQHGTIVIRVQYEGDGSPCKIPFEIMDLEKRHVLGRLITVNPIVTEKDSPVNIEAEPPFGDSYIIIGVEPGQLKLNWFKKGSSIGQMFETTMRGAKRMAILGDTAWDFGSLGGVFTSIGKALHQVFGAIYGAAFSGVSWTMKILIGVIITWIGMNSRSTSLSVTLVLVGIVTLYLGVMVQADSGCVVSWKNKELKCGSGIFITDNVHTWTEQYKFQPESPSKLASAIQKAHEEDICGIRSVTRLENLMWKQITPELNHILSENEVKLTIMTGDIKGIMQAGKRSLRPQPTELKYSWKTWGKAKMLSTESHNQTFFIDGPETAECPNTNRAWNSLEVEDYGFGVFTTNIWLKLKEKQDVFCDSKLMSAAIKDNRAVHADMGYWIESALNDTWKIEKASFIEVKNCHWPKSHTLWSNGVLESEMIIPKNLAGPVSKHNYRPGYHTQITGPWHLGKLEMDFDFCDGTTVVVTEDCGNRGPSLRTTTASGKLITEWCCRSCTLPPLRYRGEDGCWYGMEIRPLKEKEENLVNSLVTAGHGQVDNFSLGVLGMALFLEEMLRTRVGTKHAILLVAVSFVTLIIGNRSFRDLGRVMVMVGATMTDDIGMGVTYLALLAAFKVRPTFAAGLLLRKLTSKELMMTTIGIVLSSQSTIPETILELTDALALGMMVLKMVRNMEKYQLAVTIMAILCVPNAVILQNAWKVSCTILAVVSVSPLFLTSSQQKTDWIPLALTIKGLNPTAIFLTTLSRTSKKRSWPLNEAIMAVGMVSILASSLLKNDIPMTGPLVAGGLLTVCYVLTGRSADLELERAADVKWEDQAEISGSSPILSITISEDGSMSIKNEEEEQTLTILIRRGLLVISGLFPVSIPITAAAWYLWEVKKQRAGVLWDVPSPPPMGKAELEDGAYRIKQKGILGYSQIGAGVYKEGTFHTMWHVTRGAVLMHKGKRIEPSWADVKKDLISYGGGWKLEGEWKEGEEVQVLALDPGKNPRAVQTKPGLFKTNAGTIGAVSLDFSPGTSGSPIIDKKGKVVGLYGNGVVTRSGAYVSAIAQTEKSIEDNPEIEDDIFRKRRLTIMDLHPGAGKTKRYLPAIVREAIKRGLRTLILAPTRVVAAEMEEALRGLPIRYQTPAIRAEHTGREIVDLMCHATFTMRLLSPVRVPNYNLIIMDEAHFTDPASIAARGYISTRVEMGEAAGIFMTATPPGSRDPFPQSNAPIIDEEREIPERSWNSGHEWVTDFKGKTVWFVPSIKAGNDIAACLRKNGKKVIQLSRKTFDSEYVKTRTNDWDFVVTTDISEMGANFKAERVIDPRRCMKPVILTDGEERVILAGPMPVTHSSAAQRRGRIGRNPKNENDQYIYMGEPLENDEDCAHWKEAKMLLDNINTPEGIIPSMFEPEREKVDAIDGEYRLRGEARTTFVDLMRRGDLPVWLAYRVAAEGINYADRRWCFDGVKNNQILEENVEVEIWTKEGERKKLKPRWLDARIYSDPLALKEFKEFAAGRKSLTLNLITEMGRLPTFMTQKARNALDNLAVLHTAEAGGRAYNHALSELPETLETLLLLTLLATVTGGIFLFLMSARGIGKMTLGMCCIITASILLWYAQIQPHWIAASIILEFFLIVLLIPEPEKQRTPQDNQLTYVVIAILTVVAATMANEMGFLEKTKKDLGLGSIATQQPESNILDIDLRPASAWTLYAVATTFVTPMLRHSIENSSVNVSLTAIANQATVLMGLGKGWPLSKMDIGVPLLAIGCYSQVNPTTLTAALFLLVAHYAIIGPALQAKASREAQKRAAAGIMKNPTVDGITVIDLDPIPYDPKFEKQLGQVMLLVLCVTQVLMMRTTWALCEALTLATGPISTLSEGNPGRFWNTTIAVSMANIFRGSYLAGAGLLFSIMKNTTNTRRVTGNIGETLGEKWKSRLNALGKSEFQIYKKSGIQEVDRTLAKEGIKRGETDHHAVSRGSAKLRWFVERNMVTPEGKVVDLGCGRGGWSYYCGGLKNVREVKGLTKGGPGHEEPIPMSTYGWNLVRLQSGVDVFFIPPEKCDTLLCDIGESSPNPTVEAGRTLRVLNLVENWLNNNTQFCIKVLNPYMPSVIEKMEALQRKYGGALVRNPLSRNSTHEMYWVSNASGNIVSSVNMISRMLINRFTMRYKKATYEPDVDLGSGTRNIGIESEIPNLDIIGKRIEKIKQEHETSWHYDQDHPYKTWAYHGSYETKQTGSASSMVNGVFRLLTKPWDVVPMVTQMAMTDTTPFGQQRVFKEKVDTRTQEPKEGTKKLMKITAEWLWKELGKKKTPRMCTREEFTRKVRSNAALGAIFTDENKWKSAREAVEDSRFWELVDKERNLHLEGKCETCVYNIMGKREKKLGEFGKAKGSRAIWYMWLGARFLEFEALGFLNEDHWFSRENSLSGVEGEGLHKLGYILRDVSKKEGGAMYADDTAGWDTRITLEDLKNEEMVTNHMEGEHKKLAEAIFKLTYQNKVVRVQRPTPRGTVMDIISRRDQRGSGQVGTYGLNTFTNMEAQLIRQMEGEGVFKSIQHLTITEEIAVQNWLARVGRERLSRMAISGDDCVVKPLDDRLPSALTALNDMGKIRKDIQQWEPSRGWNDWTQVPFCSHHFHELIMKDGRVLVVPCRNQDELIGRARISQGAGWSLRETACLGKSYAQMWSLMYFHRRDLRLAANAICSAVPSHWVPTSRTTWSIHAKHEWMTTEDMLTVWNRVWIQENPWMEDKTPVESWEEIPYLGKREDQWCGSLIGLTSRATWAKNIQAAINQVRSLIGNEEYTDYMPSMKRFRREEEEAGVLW
Assay: flavivirus cap methylation enzyme inhibition – biochemical, confirmation dose response, primary screen (AID 588689)
Details: Dengue-2 NS5 methyltransferase capping enzyme assay, at 25 µM, stronger effect = higher value
[1] = measured here: pilot screen replicate inhibition

| Compound | inhibition | inhibition [1] [%] |
| --- | --- | --- |
| Cc1cnn(C(=O)c2cc(-c3ccccn3)nc3ccc(Cl)cc23)c1 | 8.88% (inactive) |  |
| CCOC(=O)NC1(C(F)(F)F)NC(=O)N(C2CCCCC2)C1=O (stereo not drawn) | -2.12% (inactive) |  |
| COc1ccc(CCNC(=O)CSc2nc(=O)n3cc(C)ccc3n2)cc1OC | 3.6% (inactive) |  |
| CCCCn1c(SCC(=O)NNC(=O)c2ccccc2)n[nH]c1=O | 3.69% (inactive) |  |
| Cc1nnc(SCC(=O)Nc2nc3ccccc3s2)n(N)c1=O | -2.58% (inactive) |  |
| O=[N+]([O-])c1c(Nc2ccccc2O)cc(N2CCOCC2)c2nonc12 | 6.36% (inactive) |  |
| O=C(O)c1ccc(Nc2ccc3nonc3c2[N+](=O)[O-])cc1 | -2.31% (inactive) |  |
| Cc1c(Nc2cc(N3CCCCCC3)c3nonc3c2[N+](=O)[O-])c(=O)n(-c2ccccc2)n1C | -6.93% (inactive) |  |
| CCNc1cc(Nc2c(C)n(C)n(-c3ccccc3)c2=O)c([N+](=O)[O-])c2nonc12 | 6.99% (inactive) |  |
| O=[N+]([O-])c1c(Nc2ccccc2O)ccc2nonc12 | 6.25% (inactive) |  |
| O=C(O)c1cccc(Nc2ccc([N+](=O)[O-])c3nonc23)c1 | 1.29% (inactive) |  |
| O=C(O)c1cccc(Nc2ccc3nonc3c2[N+](=O)[O-])c1 | 1.54% (inactive) |  |
| O=C(O)c1ccc(Nc2ccc([N+](=O)[O-])c3nonc23)cc1 | -1.54% (inactive) |  |
| O=C(COC(=O)/C=C/c1cccc(Br)c1)NCc1cccs1 | -4.41% (inactive) |  |
| COCCCNC(=O)Cn1cnc(C(=O)Nc2ccc(C)c(C)c2)n1 | -3.97% (inactive) | 0.615 |
| COc1cccc(Nc2nc(N)nc(-c3oc4ccccc4c3C)n2)c1 | -4.01% (inactive) |  |
| Cc1ccc(NS(=O)(=O)c2ccc(OCC(=O)NCC3CCCO3)cc2)cc1 (stereo not drawn) | 2.96% (inactive) |  |
| O=S(=O)(Nc1ccc2c(c1)nc1n2CCOC1)c1ccc(Cl)cc1 | -6.15% (inactive) |  |
| COc1ccc(O)c(/C=N/N2CCOCC2)c1 | -4.77% (inactive) |  |
| COc1cccc(/C=N/N2CCOCC2)c1O | -2.67% (inactive) |  |
| COc1ccc(C=C2NC(=O)NC2=O)cc1O | 5.71% (inactive) |  |
| COc1ccc(NC(=S)N(CCC(C)C)C(C)c2ccncc2)cc1 (stereo not drawn) | 0.57% (inactive) |  |
| CCOC(=O)c1ccc(OCc2nc(-c3cccs3)no2)cc1 | -0.7% (inactive) |  |

| Compound | inhibition | inhibition [1] [%] |
| --- | --- | --- |
| CN(C)S(=O)(=O)c1cccc(NC(=O)CO/N=C(\N)c2ccccc2)c1 | 2.16% (inactive) |  |
| CN(C)S(=O)(=O)c1cccc(-c2nn(-c3ccccc3)cc2/C=C2\SC(=S)NC2=O)c1 | -16% (inactive) |  |
| CC1CCN(C2=NC(=O)/C(=C/c3cn(-c4ccccc4)nc3-c3cccc(S(=O)(=O)N(C)C)c3)S2)CC1 | -0.56% (inactive) |  |
| COc1ccc(-c2nn(-c3ccccc3)cc2/C=C2/SC(=S)N(CCC(=O)O)C2=O)cc1 | 11.8% (inactive) |  |
| CCN1C(=O)/C(=C\c2cn(-c3ccccc3)nc2-c2cccnc2)SC1=S | 2.99% (inactive) |  |
| CCC(=O)Nc1ccc2ccccc2c1 | -7.67% (inactive) |  |
| CCC(=O)Nc1ccc2c(c1)ncn2C | -8.57% (inactive) |  |
| O=c1[nH]nc(-c2ccc(F)cc2)cc1Cc1ccccc1 | -7.66% (inactive) |  |
| COc1ccc(NC(=O)/C(C#N)=C\c2ccc(OCc3ccc(C(=O)O)cc3)c(OC)c2)cc1 | -8.98% (inactive) |  |
| N#C/C(=C\c1ccccc1OCc1ccc(C(=O)O)cc1)C(=O)Nc1ccc(O)cc1 | 27% (inactive) |  |
| O=C(NCCCN1CCOCC1)c1ccc(S(=O)(=O)Nc2ccccc2)cc1 | -4.34% (inactive) |  |
| Cc1ccc(NC(=O)Nc2cc(C)on2)cc1 | -0.74% (inactive) |  |
| CCNc1nc(SC(C(C)=O)C(C)=O)nc(N(C)C)n1 | -1.07% (inactive) |  |
| COc1ccc([N+](=O)[O-])cc1NCC(=O)Nc1cccc(S(=O)(=O)N2CCCC2)c1 | -0.72% (inactive) |  |
| O=C1C(c2ccncc2)=C(O)c2ccccc21 | 2.03% (inactive) |  |
| O=C1C(c2c(O)[nH]c3ccccc23)=Nc2ccccc21 | -46.9% (inactive) |  |
| Clc1ccc(-c2nsc(N3CCOCC3)n2)c(Cl)c1 | -8.96% (inactive) |  |
| Cc1cc(C)c(NC(=O)CNC(=O)COC(=O)/C=C/c2cccs2)c(C)c1 | -7.3% (inactive) |  |
| CCc1nnc(NS(=O)(=O)c2ccc(NC(=O)/C=C/c3ccc(F)cc3)cc2)s1 | 3.59% (inactive) |  |
| CCc1nnc(NS(=O)(=O)c2ccc(NC(=S)NC(=O)/C=C/c3ccc([N+](=O)[O-])cc3)cc2)s1 | 9.83% (inactive) |  |
| CCc1nnc(NS(=O)(=O)c2ccc(NC(=S)NC(=O)/C=C/c3ccc(OC)cc3)cc2)s1 | -1.6% (inactive) |  |
| CCc1nnc(NS(=O)(=O)c2ccc(NC(=S)NC(=O)/C=C/c3ccccc3)cc2)s1 | 8.99% (inactive) |  |
| CC(C)NC1(C#N)CCN(Cc2ccccc2)CC1 | 0% (inactive) |  |

| Compound | inhibition | inhibition [1] [%] |
| --- | --- | --- |
| CCOc1ccc(Nc2nc(C)cc(C)c2C#N)cc1 | 0% (inactive) |  |
| COC(=O)c1sc(N)c(C(=O)OC)c1COC(=O)CNS(=O)(=O)c1cccc(C#N)c1 | -1.45% (inactive) |  |
| COC(=O)c1cc(C)c(C)cc1NC1OC(CO)C(O)C1O (stereo not drawn) | -9.68% (inactive) |  |
| C[C@H](CO)N1C[C@H](C)[C@@H](CN(C)C(=O)c2cnccn2)Oc2cc(C#CCC3CCCC3)ccc2S1(=O)=O | -16.2% (inactive) |  |
| O=C(NCc1ccccc1)N1CCC(CO)(CCc2ccccc2)CC1 | 5.32% (inactive) |  |
| O=C(O)C1Nc2c(Cl)cc(Cl)c(Cl)c2C2C=CCC12 (stereo not drawn) | 8.87% (inactive) |  |
| CC(C)C1Nc2ccc(S(N)(=O)=O)cc2C2C=CCC21 (stereo not drawn) | 16% (inactive) |  |
| CCOC(=O)N1CCC(NC(=O)CCS(=O)(=O)c2ccc3c(c2)CCN3C(C)=O)CC1 | 0% (inactive) |  |
| CCOC(=O)/C=C(\C)Sc1cc(=O)oc2ccccc12 | -12.1% (inactive) |  |
| CCOC(=O)c1c(C)oc2c1cc(O)c1ccccc12 | 18.5% (inactive) |  |
| CCOc1ccc(/C=C/C(=O)c2ccccc2)cc1 | -8.48% (inactive) |  |
| O=C(O)COc1ccc(/C=C/C(=O)c2ccc3ccccc3c2)cc1 | 21.6% (inactive) |  |
| CCOC(=O)c1[nH]nc2c1C(=O)N(Cc1ccccc1)C2=O | -0.68% (inactive) |  |
| CCCCNC(=O)c1sc2ncnc(N3CCc4ccccc4C3)c2c1C | -8.03% (inactive) |  |
| Cc1cccc(NC(=S)N(Cc2ccc(Cl)cc2)Cc2ccc(C(=O)O)cc2)c1 | -0.79% (inactive) |  |
| Cc1cc(C)cc(NC(=S)N(Cc2ccc(Br)cc2)Cc2ccc(C(=O)O)cc2)c1 | -6.24% (inactive) |  |
| CC1CCCN(C(=O)CCNC(=O)Cn2cnc3ccccc3c2=O)C1 (stereo not drawn) | -2.67% (inactive) |  |
| COc1ccc(S(=O)(=O)Oc2ccc3ccccc3c2)cc1 | 0.73% (inactive) |  |
| NS(=O)(=O)c1ccc(Sc2ccc3ccccc3c2)nc1 | -5.01% (inactive) |  |
| COC(=O)c1ccc(NC(=O)C(=O)N2CCN(C(=S)Nc3cccc(C)c3C)CC2)cc1 | -4.36% (inactive) |  |
| COc1ccc(NC(=O)Cc2c(C(=O)O)n(C)c3ccccc23)cc1OC | -17.2% (inactive) |  |
| C[C@H](CO)N1C[C@H](C)[C@@H](CN(C)C(=O)Nc2ccccc2)Oc2c(NC(=O)Cc3ccccc3)cccc2C1=O | -4% (inactive) |  |
| COC(=O)c1cc2c(-c3ccccc3)cc3ccccn3c-2c1C(=O)OC | 27.1% (inactive) |  |

| Compound | inhibition | inhibition [1] [%] |
| --- | --- | --- |
| COC(=O)c1c(C(=O)OC)c2ccccn2c1C(=O)c1ccccc1 | -4.66% (inactive) |  |
| COc1ccc(CN(C)C(C)C(=O)Nc2ccc(S(=O)(=O)N3CCCCC3)cc2)cc1F (stereo not drawn) | 0.37% (inactive) |  |
| CSCCC(C(=O)OCC(=O)c1ccc(C)c(C)c1)N1C(=O)c2cc(Cl)c(Cl)cc2C1=O (stereo not drawn) | 10.7% (inactive) |  |
| O=C1NCCCC2c3c(cc(Br)c(O)c3Br)OC12N1CCOCC1 (stereo not drawn) | 17% (inactive) | -2.28 |
| O=C1NCCCC2c3c(cc(Br)c(O)c3Br)OC12N1CCCCC1 (stereo not drawn) | 10.4% (inactive) |  |
| CCOC(=O)C(NC(=O)Cc1ccccc1)(Nc1cc(C)on1)C(F)(F)F (stereo not drawn) | -5.64% (inactive) |  |
| CCCn1c(SCC(=O)c2[nH]c(C)c(C(C)=O)c2C)n[nH]c1=O | -15.1% (inactive) |  |
| COc1ccc(CCNC(=O)C2CC(c3ccc([N+](=O)[O-])cc3)=NO2)cc1 (stereo not drawn) | 2.79% (inactive) |  |
| CN(C1CCCCC1)S(=O)(=O)c1cn(C)c(=O)n(C)c1=O | -3.31% (inactive) |  |
| COc1cc(C=NNC(=O)c2ccccc2NS(=O)(=O)c2cccs2)cc(OC)c1O | 2.21% (inactive) |  |
| O=C(NN=Cc1ccc(O)cc1)c1ccccc1NS(=O)(=O)c1cccs1 | 2.92% (inactive) |  |
| O=c1cc(-c2nn[nH]n2)[nH]c(=O)[nH]1 | -0.8% (inactive) |  |
| O=C(CN1C(=O)c2cccc([N+](=O)[O-])c2C1=O)N1CCc2ccccc2C1 | -5.49% (inactive) |  |
| O=c1c(C(c2ccc(O)cc2)c2c(O)nc3n(c2=O)CCCS3)c(O)nc2n1CCCS2 | 60.7% (inactive) |  |
| O=c1c(C(c2ccc(Br)cc2)c2c(O)nc3n(c2=O)CCS3)c(O)nc2n1CCS2 | 11.7% (inactive) |  |
| O=c1c(C(c2ccc(F)cc2)c2c(O)nc3n(c2=O)CCS3)c(O)nc2n1CCS2 | -0.78% (inactive) |  |
| O=c1c(C(c2ccc(Cl)cc2)c2c(O)nc3n(c2=O)CCS3)c(O)nc2n1CCS2 | 3.89% (inactive) |  |
| O=Cc1ccc(F)c([B-](F)(F)F)c1 | -5.86% (inactive) |  |
| COc1ccc(N2CC(C(=O)NC3CCCCC3)CC2=O)cc1 (stereo not drawn) | -15.2% (inactive) |  |
| NC(=S)N=Nc1c(O)[nH]c2ccccc12 | -8.45% (inactive) |  |
| NC(=S)N=Nc1c(O)[nH]c2ccc(F)cc12 | 1.93% (inactive) |  |
| Cc1ccc(C)c(S(=O)(=O)NC2CCSC2=O)c1 (stereo not drawn) | 0% (inactive) |  |
